# Assay results as given in PubChem BioAssay (Tox21).
# Where “and” joins values, the source holds several entries; their conditions need not be identical. Equal entries are not always repeated. Inconclusive results are not listed. Where a call stands in place of a potency, no number is given. Calls of active or inactive are those of the source. Calls follow the shape of the dose curve; as a rule, active = well fitted activation curve with a large enough effect in the repeat runs; inconclusive = weak or mixed curves; inactive = no such curve, though single readings can be large or run the other way.
# Target: Nuclear receptor subfamily 1 group I member 2 (Homo sapiens) (UniProt O75469)
# Experiment: Human pregnane X receptor (PXR) small molecule agonists, qHTS assay (AID 1346982); also: nearly all actives have a fitted effect of over 35% in size
# Conditions: PXR-Luc HepG2, CYP3A4 luciferase reporter, 24 h; series mostly up to 92.4 µM
# Text: National Center for Advancing Translational Sciences [NCATS]
# NIH Chemical Genomics Center [NCGC]
# U.S. Environmental Protection Agency [EPA]
# National Institutes of Environmental Health Sciences [NIEHS]
# National Toxicology Program [NTP]
# The human pregnane X receptor (hPXR) regulates the expression of several drug metabolizing enzymes and induction of these proteins is a major mechanism for developing drug resistance in cancer. One such key enzyme catalyzing the drug metabolism is cytochrome P450 3A4 (CYP3A4). Changes in CYP3A4 expression affect drug metabolism, thereby reducing the therapeutic efficacy and altering toxicological response to a drug and which finally causes adverse drug interaction. To screen Tox21 libraries for compounds that activate hPXR-mediated CYP3A4 gene expression, PXR-Luc HepG2 cells were used.
# PXR-Luc HepG2 cells were dispensed at 2,000 per well in 5uL of assay medium containing 5% charcoal-stripped FBS into white solid bottom 1536-well plates (Corning Life Sciences, Corning, NY) using a Multidrop Combi (Thermo Scientific, Waltham, MA) dispenser. The assay plates were incubated at 37 C and 5% CO2 for 5hr, and then 23nL of compounds dissolved in DMSO and positive control were transferred using a Pintool station (Wako, San Diego, CA). The assay plates were incubated at 37C and 5% CO2 for 24hr. For luciferase read, 4uL of ONE-Glo reagent (Promega Corporation, Madison, WI) was added to each well of the assay plates using Flying Reagent Dispenser (FRD, Aurora Discovery, San Diego, CA) and incubated the assay plates at room temperature for 30min. The luminescence signal was quantified using a ViewLux plate reader (Perkin Elmer, Shelton, CT).
# Potency is read from the fitted curve at half-maximal effect.
# Chain of Nuclear receptor subfamily 1 group I member 2 (Homo sapiens) (O75469 whole entry, looked up): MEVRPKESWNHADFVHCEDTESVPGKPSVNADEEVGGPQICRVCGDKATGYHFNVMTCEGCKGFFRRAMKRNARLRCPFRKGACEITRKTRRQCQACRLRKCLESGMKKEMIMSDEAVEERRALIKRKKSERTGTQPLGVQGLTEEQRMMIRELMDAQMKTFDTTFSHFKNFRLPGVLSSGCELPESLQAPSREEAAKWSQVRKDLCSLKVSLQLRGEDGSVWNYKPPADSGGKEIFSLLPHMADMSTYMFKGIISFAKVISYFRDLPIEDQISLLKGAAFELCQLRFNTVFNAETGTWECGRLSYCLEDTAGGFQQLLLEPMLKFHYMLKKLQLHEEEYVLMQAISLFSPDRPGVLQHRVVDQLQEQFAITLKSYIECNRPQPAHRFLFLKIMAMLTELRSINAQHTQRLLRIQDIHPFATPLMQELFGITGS
row,SMILES,Potency
1,c1ccc2sc(SNC3CCCCC3)nc2c1,60.4 µM (active) and 48.6 µM (active)
2,CCCCCCCCP(=O)(O)O,inactive
3,Nc1ccccc1C(=O)OCC(O)CO (stereo not given),inactive
4,CCOC(=O)c1cn2nc(OP(=S)(OCC)OCC)cc2nc1C,30.6 µM (active)
5,CCOP(=O)(O)C(N)=O,inactive
6,C=C(Cl)Cl,58 µM (active)
7,C[C@H]1[C@@H]2Cc3ccc(O)cc3[C@@]1(C)CCN2C,inactive
8,C#CC(O)(C=CCl)CC (stereo not given),inactive
9,NNCCO,inactive
10,COC(=O)Cc1ccccc1,inactive
11,O=C(Cc1ccccc1)c1ccccc1,61.1 µM (active)
12,C=CC(=O)OCC,inactive
13,Nc1cc(Cl)cc(C(=O)O)c1Cl,inactive
14,COC1=CC(=O)O[C@@H](/C=C/c2ccc3c(c2)OCO3)C1,inactive
15,COC1CC(=C(c2cccs2)c2cccs2)C[N+](C)(C)C1 (stereo not given),inactive
16,CCCC[N+](CCCC)(CCCC)CCCC,inactive
17,CN[C@@H](C)[C@H](O)c1ccccc1,inactive
18,CC(C)(c1ccccc1)c1cc(-n2nc3ccccc3n2)c(O)c(C(C)(C)c2ccccc2)c1,inactive
19,CCCC1CCCCN1 (stereo not given),inactive
20,CCCCC#N,inactive

row,SMILES,Potency
1,O=C(N/N=C/c1ccc([N+](=O)[O-])o1)c1cc([N+](=O)[O-])cc([N+](=O)[O-])c1O,inactive
2,CCC1CCC(=O)O1 (stereo not given),inactive
3,CCCCCCCCCCCCCCCl,61.4 µM (active)
4,NC(=S)c1c(Cl)cccc1Cl,inactive
5,Nc1ccccc1C(=O)OCCc1ccccc1,48.8 µM (active) and 30.6 µM (active)
6,C[N+]1(CCC(C(N)=O)(c2ccccc2)c2ccccc2)CCCCC1,inactive
7,O=C(O)c1cc(Cl)ccc1Cl,inactive
8,NCCc1cc(O)c(O)cc1O,inactive
9,Cc1cccc(C)c1NC1=NCCCS1,inactive
10,C[N+]1(CCF)[C@@H]2CC[C@H]1CC(OC(=O)C(O)(c1ccccc1)c1ccccc1)C2 (stereo not given in full),inactive
11,C[C@H]1O[C@H](OC2[C@@H](O)[C@@H](O)C(O)[C@H](O)[C@H]2O)[C@@H](N)C[C@@H]1N=C(N)C(=O)O (stereo not given in full),inactive
12,CCCCC1C(=O)NC(=O)N(C2CCCCC2)C1=O (stereo not given),inactive
13,OCCCl,inactive
14,CCC1(CCC(C)C)C(=O)NC(=O)NC1=O,inactive
15,FC(Cl)(Cl)C(F)(Cl)Cl,inactive
16,CN1C(=O)CN=C(c2ccccc2)c2cc([N+](=O)[O-])ccc21,inactive
17,CC(C)CCCCCCCOC(=O)c1ccccc1C(=O)OCCCCCCCC(C)C,inactive
18,OCCSSCCO,inactive
19,Cc1cnc(C2=NC(C)(C(C)C)C(=O)N2)c(C(=O)O)c1 (stereo not given),inactive
20,CCc1ccccc1N,inactive
